Results taken from PubChem BioAssay (NCI).
“And” between values parts separate entries of the source, which are not always exact repeats. Identical values can stand only once. This is part of a sample that, as a whole, favours compounds with a hit. Of some 83,000 tested, about 20% had one in any assay.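 Single-concentration screen, 48 h exposure, 96-well plates. Endpoint: percent growth. Below 10 = active.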 The source made the active and inactive calls. Where a SMILES comes first, the peptide text is derived from it. The star is where a group is joined. Trt = c1ccc(C(c2ccccc2)(c2ccccc2)*)cc1; Cbz = O=C(OCc1ccccc1)*

Columns and labels:
Test in all cases: NCI-60 one-dose screen, 48 h (100 = growth as untreated, 0 = no growth, -100 = all killed)
T-47D breast = conditions: 10 µM unless noted
BT-549 breast = conditions: 10 µM unless noted
MDA-MB-435 melanoma = conditions: 10 µM unless noted
SW-620 colon = conditions: 10 µM unless noted
MCF7 breast = tested on: MCF7 breast
HCT-116 colon = conditions: 10 µM unless noted
HCC-2998 colon = conditions: 10 µM unless noted
KM12 colon = conditions: 10 µM unless noted

Structure (SMILES) | growth (T-47D breast) | growth (BT-549 breast) | growth (MDA-MB-435 melanoma) | growth (SW-620 colon) | growth (MCF7 breast; 10 µM) | growth (HCT-116 colon) | growth (HCC-2998 colon) | growth (KM12 colon) | growth (MCF7 breast; 100 µM)
O=C(Nc1ccccc1)Oc1c(Cl)c(Cl)c(Cl)c(Cl)c1Cl | 102% (inactive) and 84.5% (inactive) | 98.7% (inactive) and 88.5% (inactive) | 109% (inactive) and 98.8% (inactive) | 101% (inactive) and 102% (inactive) | 98.1% (inactive) and 91.5% (inactive) | 105% (inactive) and 101% (inactive) | 112% (inactive) and 108% (inactive) | 100% (inactive) and 97.5% (inactive) | 
Nc1nc(N)c2c(ccc3c2ccn3Cc2cccc([N+](=O)[O-])c2)n1 | -67% (active) | -91.4% (active) | -93.4% (active) | -91.8% (active) | -79.2% (active) | -84.9% (active) | -86% (active) | -92.3% (active) | 
CNC(=O)N/N=C/c1ccc([N+](=O)[O-])o1 | 104% (inactive) | 110% (inactive) | 121% (inactive) | 105% (inactive) | 95.3% (inactive) | 94.8% (inactive) | 106% (inactive) | 92.2% (inactive) | 
CCCCCCCCCCCCCCNCc1ccccc1 | 72.9% (inactive) | 96.6% (inactive) | 72.2% (inactive) | 42.5% (inactive) | 51.2% (inactive) | 86.8% (inactive) | 16.1% (inactive) | 62.5% (inactive) | 
CCCCCCCCCCCCCCCCN(CC)CC | 2.05% (active) | -36.8% (active) | -80.8% (active) | -69.1% (active) | -68.6% (active) | -52.5% (active) | -97.1% (active) | -57% (active) | 
CCC(CC)COC(=O)c1ccc(O)c(O)c1 | 43.6% (inactive) | 50% (inactive) | 69.8% (inactive) | 80.5% (inactive) | 97.5% (inactive) | 72.6% (inactive) | 84.4% (inactive) | 61.3% (inactive) | 
CCOc1ccc(-c2nc3ccc(-c4nc5ccc(N6CCN(C)CC6)cc5[nH]4)cc3[nH]2)cc1 | -69.4% (active) | -96.6% (active) | -96% (active) | -85.5% (active) | -90.3% (active) | -77.6% (active) | -95.3% (active) | -100% (active) | 
COC(=O)Nc1nc2ccc(C(=O)c3ccccc3)cc2[nH]1 | 36.8% (inactive) and 82.6% (inactive) and 77.2% (inactive) | 63.9% (inactive) and 63% (inactive) and 51.4% (inactive) | -59.5% (active) and -46.6% (active) and -73% (active) | 24.2% (inactive) and 25% (inactive) and 19.4% (inactive) | 21.4% (inactive) and 18.4% (inactive) and 8.91% (active) | 19.9% (inactive) and 9.73% (active) and 13.3% (inactive) | 57.3% (inactive) and 2.48% (active) and 23.8% (inactive) |  | 
CN=C(N)N/N=C(\C)c1ccc2c(c1)Cc1cc(/C(C)=N/NC(N)=NC)ccc1-2 | -26% (active) | 49.6% (inactive) | -59.7% (active) | -14.8% (active) | -38.3% (active) | -23.5% (active) | -78.7% (active) | -20.3% (active) | 
CCCCCCCCCCCCCCCCCCOP(=O)([O-])OC1CC[N+](C)(C)CC1 | -18.4% (active) and 2.5% (active) | 24.3% (inactive) and -14.9% (active) | 15.8% (inactive) and -67.3% (active) | 46.3% (inactive) and 25% (inactive) | 38.5% (inactive) and 18.4% (inactive) | 19.5% (inactive) and -41.9% (active) |  | -44.2% (active) and -95.1% (active) | 
COc1ccc(N=N/N=c2\sc3cc(OC)ccc3n2C)cc1 | 83.6% (inactive) | 95.5% (inactive) | 104% (inactive) | 102% (inactive) | 78.9% (inactive) | 95.8% (inactive) |  | 95% (inactive) | 
OC(CNc1ccnc2cc(Cl)ccc12)CNc1ccnc2cc(Cl)ccc12 | 9.13% (active) | 85.2% (inactive) | -43.6% (active) | -31.2% (active) | 18.5% (inactive) | 5.7% (active) |  | 44.5% (inactive) | 
NC1=CC(=O)c2ccccc2C1=O | 98% (inactive) | 92.1% (inactive) | 8.66% (active) | 107% (inactive) | 54.5% (inactive) | 80.8% (inactive) | 90.4% (inactive) | 79.3% (inactive) | 
CC(=O)C(=Cc1ccc(C=C(C(C)=O)C(C)=O)cc1)C(C)=O | 29.1% (inactive) | 12.6% (inactive) | 7.62% (active) | -11.2% (active) | 1.33% (active) |  | 45.2% (inactive) |  | 
Oc1c(Cl)c2ccccc2c2ccccc12 | 122% (inactive) | 95.8% (inactive) | -72% (active) | 111% (inactive) | 98.8% (inactive) | 101% (inactive) |  | 107% (inactive) | 
CCN(CC)CC(C)(C)C(=O)/C=C/c1ccc(Cl)c(Cl)c1 | -11.3% (active) | 16.4% (inactive) | 1.76% (active) | -39.5% (active) | -13.8% (active) | -60.6% (active) |  | -4.49% (active) | 
CCC(=O)Sc1ccccc1C(=O)Nc1ccc(Cl)cc1 | 45.1% (inactive) | 10.2% (inactive) | 25.9% (inactive) | 17.5% (inactive) | 19% (inactive) | 25.8% (inactive) | 85.7% (inactive) | 64.9% (inactive) | 
COc1ccccc1OC(=O)Oc1ccccc1OC | 123% (inactive) and 100% (inactive) | 97% (inactive) | 112% (inactive) and 96% (inactive) | 94.6% (inactive) and 92.8% (inactive) | 96.1% (inactive) and 88.8% (inactive) | 99.9% (inactive) and 101% (inactive) | 102% (inactive) and 94.6% (inactive) | 107% (inactive) and 98% (inactive) | 
O=C(/C=C/C=C/c1ccccc1)c1ccco1 | 67.5% (inactive) | 113% (inactive) | 92.8% (inactive) | 62.4% (inactive) | 26.1% (inactive) | 36.3% (inactive) | 114% (inactive) | 86.8% (inactive) | 
COC(=O)c1nc(=S)[nH]c(C(=O)OC)c1C(=O)c1ccccn1 | 51.5% (inactive) | 50.3% (inactive) | 33.3% (inactive) | 43.3% (inactive) | 14.6% (inactive) | 17.9% (inactive) |  | 24.6% (inactive) | 
CN(C)c1ccc(N=Nc2cccc3ccccc23)cc1 | 22.2% (inactive) | 76.8% (inactive) | 98.8% (inactive) | 98.6% (inactive) | 14.2% (inactive) | 75.2% (inactive) |  | 94.2% (inactive) | 

Structure (SMILES) | growth (T-47D breast) | growth (BT-549 breast) | growth (MDA-MB-435 melanoma) | growth (SW-620 colon) | growth (MCF7 breast; 10 µM) | growth (HCT-116 colon) | growth (HCC-2998 colon) | growth (KM12 colon) | growth (MCF7 breast; 100 µM)
CCN(CC)CCOc1ccc(-c2nc3cc(Cl)ccc3s2)cc1 | 22% (inactive) | 68% (inactive) | -51.1% (active) | -52.9% (active) | 9.23% (active) | -69.3% (active) |  | -99.2% (active) | 
O=C(/C=C\c1ccccc1)N1c2ccccc2CC1c1c[nH]c2ccccc12 (centres undefined) | 23.4% (inactive) | 88.6% (inactive) | 83.8% (inactive) | 78.2% (inactive) | 66.2% (inactive) | 23.1% (inactive) | 85.6% (inactive) | 64.4% (inactive) | 
CCCCCCCCCCCCCCCCOP(=O)([O-])OCC[N+](C)(C)C | 73% (inactive) | 45% (inactive) | 68.3% (inactive) | 50.9% (inactive) | 68.5% (inactive) | 24.6% (inactive) |  | -90.4% (active) | 
Cc1ccc2nc(C[n+]3ccc4ccccc4c3)ccc2c1 | 32.2% (inactive) | 21.7% (inactive) | 54.7% (inactive) | 80.2% (inactive) | 35.6% (inactive) | 53.5% (inactive) |  | 56.4% (inactive) | 
Cc1ccc(C(=Nc2ccccc2)N=P(c2ccccc2)(c2ccccc2)c2ccccc2)cc1 | -33.4% (active) | -26.9% (active) | -76.4% (active) | -40.7% (active) | -39.7% (active) |  | -71.6% (active) | -70.9% (active) | 
O=C(O)c1ccc2c3c(ncnc13)-c1ccccc1C2=O | 101% (inactive) | 33.8% (inactive) | -60% (active) | 87.7% (inactive) | 50.9% (inactive) | 91.2% (inactive) |  | 46.5% (inactive) | 
O=C1c2ccccc2C(=O)c2sc(Nc3ccc(Cl)cc3)nc21 | 29.2% (inactive) | 75.9% (inactive) | -87.5% (active) | -40% (active) | -60.3% (active) | -36.6% (active) | 57.6% (inactive) | 60.1% (inactive) | 
COc1cc(/C=C(/C)C[N+](=O)[O-])ccc1O | 56.7% (inactive) | 113% (inactive) | 105% (inactive) | 48.9% (inactive) | 16.5% (inactive) | 82.7% (inactive) |  | 96.5% (inactive) | 
COC(=O)C(CSC(c1ccccc1)(c1ccccc1)c1ccccc1)NC(=O)C(CC(N)=O)NC(=O)OCc1ccccc1 (stereo not drawn) (Cbz-Asn-Cys(Trt)-OMe; configuration not given here) | -0.975% (active) | 50.6% (inactive) | -37.3% (active) | 62.6% (inactive) | 32.3% (inactive) |  | -18.7% (active) | 33% (inactive) | 
CCN1/C(=C\c2cc[n+](CC)c3ccccc23)C=Cc2ccccc21 | 2.9% (active) | 10.8% (inactive) | -30.7% (active) | 8.76% (active) | 8.12% (active) | 11.9% (inactive) | 23% (inactive) | 1.57% (active) | 
N#CSCc1c(Cl)cccc1Cl | 79.9% (inactive) | 88.4% (inactive) | 29.6% (inactive) | 34.7% (inactive) | 33.3% (inactive) | 4.1% (active) | 70% (inactive) | 48.1% (inactive) | 
N#CSCC(=O)c1ccc(Cl)cc1 | 71.4% (inactive) | 43.7% (inactive) | 15.8% (inactive) | 22.7% (inactive) | 10.7% (inactive) | -16.3% (active) |  | 14.7% (inactive) | 
CC(=O)ON=C1C=CC(=C(C#N)c2ccccc2)C=C1 | 42.3% (inactive) | 50.7% (inactive) | -2.19% (active) | 6.41% (active) | 15.5% (inactive) | -13.1% (active) | 88.3% (inactive) | -48.2% (active) | 
O=C(Nc1ccc(F)cc1)ON=C1CCCCC1 | 79% [100 µM] (inactive) | 106% [100 µM] (inactive) | 98.1% [100 µM] (inactive) | 99.8% [100 µM] (inactive) |  | 99.2% [100 µM] (inactive) |  | 92.9% [100 µM] (inactive) | 98.2% (inactive)
Cc1ccc2nc(-[n+]3cc4ccccc4cc3C)ccc2c1 | 15.3% (inactive) | 0.0135% (active) | 27.8% (inactive) | 55.8% (inactive) | 20.3% (inactive) | 25.8% (inactive) |  | 31.5% (inactive) | 
CC1SC(=S)N(c2ccc(Cl)cc2)C1=O (centres undefined) | 73.9% (inactive) and 62.8% (inactive) | 106% (inactive) and 86.2% (inactive) | 106% (inactive) and 99.8% (inactive) | 109% (inactive) and 113% (inactive) | 96.9% (inactive) and 79.9% (inactive) | 100% (inactive) and 93.4% (inactive) | 90.7% (inactive) | 94.6% (inactive) and 108% (inactive) | 
Cc1cc(C(C)(CC(C)C)c2ccc(O)c(C)c2)ccc1O | 86.8% (inactive) | 109% (inactive) | 94.1% (inactive) | 117% (inactive) | 115% (inactive) |  | 103% (inactive) |  | 
O=C(/C=C/c1cccc(Cl)c1)c1ccccc1 | 96.8% (inactive) and 88.3% (inactive) | 98.4% (inactive) and 85.2% (inactive) | 88.1% (inactive) and 59.8% (inactive) | 52.8% (inactive) and 39.4% (inactive) | 31.4% (inactive) and 15.7% (inactive) | 12.3% (inactive) and -17.1% (active) | 92.5% (inactive) | 63.2% (inactive) and 30.8% (inactive) | 
CCOC(=O)c1c(C)[nH]c(CO)c1C | 93.5% (inactive) | 109% (inactive) | 111% (inactive) | 109% (inactive) | 91.6% (inactive) | 100% (inactive) | 109% (inactive) | 94.2% (inactive) | 
O=C(Nc1cccc(Br)c1)Oc1ccc(Cl)c2cccnc12 |  |  |  |  |  |  |  |  | -30.3% (active)
